An excerpt weighted towards active compounds, which were near 2.3% of everything screened.
M1 ag parental: counter-screen for M1 agonists: effect in parental CHO-K1 cells | Fluo-8 calcium fluorescence; scaled to maximal ATP response, vehicle zero | activation, % at 3 µM | 360,000 compounds, 0.48% hits; in the data active = activation above about 15%;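 note: untransfected CHO-K1 host cells lacking M1 receptor as counterscreen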
M1 ag: human M1 muscarinic receptor agonists, primary screen, Fluo-8 calcium fluorescence, CHO-K1 cells, HTS | CHO-K1 hM1, agonist mode; 0% DMSO, 100% acetylcholine EC100 | activation, % at 3 µM | 360,000 compounds, 0.33% hits;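 active = activation above the run's mean compound activation plus 3 SD, cut at about 16% in these data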;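 note: peak over basal fluorescence ratio within a 140 s kinetic read after compound addition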
Target sequence (P11229 whole entry, looked up): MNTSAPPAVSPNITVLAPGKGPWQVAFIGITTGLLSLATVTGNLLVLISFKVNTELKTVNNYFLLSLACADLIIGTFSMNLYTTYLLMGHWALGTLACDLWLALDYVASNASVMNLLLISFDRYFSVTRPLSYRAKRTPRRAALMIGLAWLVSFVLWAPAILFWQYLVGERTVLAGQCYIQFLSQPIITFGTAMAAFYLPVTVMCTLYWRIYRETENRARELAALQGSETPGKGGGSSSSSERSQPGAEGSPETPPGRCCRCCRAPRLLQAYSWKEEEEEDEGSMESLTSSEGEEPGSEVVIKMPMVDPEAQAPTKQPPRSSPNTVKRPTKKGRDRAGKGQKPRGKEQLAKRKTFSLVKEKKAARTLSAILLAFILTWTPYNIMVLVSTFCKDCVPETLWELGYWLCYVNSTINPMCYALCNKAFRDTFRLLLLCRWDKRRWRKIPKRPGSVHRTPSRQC
CHO-K1 Ca PAM: nonselective calcium activators in parental CHO-K1 cells, primary screen, counter-screen for M1 PAM project, cell-based, Fluo-8 calcium fluorescence, full deck, 1536-well; ATP EC20; 0% at ATP EC20, 100% at ATP max; activation, % at 3 µM; 360,000 compounds, 0.02% hits;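 active = activation above the run cutoff, the mean activation of all test compounds plus 3 SD, cut at about 40% in these data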;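 note: peak over basal fluorescence ratio in a 140 s read after ATP addition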
CHO-K1 Ca antag: nonselective inhibitor or artifact in parental CHO-K1 cells. inhibition, % at 3 µM. ATP-induced calcium, Fluo-8 fluorescence. 360,000 compounds, 0.6% hits;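 active = inhibition above a per-plate cutoff, the plate's mean sample inhibition plus 3 SD, cut at about 24% in these data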
M1 PAM: human M1 muscarinic receptor positive allosteric modulators, primary screen, CHO-K1 cells, Fluo-8 calcium fluorescence, 1536-well. Muscarinic acetylcholine receptor M1 (Homo sapiens), P11229. 360,000 compounds, 0.088% hits. CHO-K1 hM1, ACh EC20; 0% = ACh EC20, 100% = maximal ACh. activation, % at 3 µM. AID 588819, 2011; in the data active = activation above about 19%, passing the limit was not always enough
CHRM1 antagonist: human M1 muscarinic receptor antagonists, primary screen, CHO-K1 cells, Fluo-8 calcium fluorescence, 1536-well; Muscarinic acetylcholine receptor M1 (Homo sapiens), P11229; CHO-K1 hM1, ACh EC80 antagonist; inhibition, % at 3 µM; 360,000 compounds, 1.3% hits; AID 588852, 2011;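 active = percent inhibition above its own plate's cutoff, namely the mean of that plate's compound wells plus 3 SD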;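 note: peak over basal fluorescence ratio during 140 s after agonist addition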
Numbers stand for hits; . = inactive.

SMILES | M1 ag parental | M1 ag | CHO-K1 Ca PAM | CHO-K1 Ca antag | M1 PAM | CHRM1 antagonist
Cc1ccc(NS(=O)(=O)c2ccc(C)c(NC(=O)c3ccc(S(=O)(=O)N4CCCCCC4)cc3)c2)c(C)c1 | . | . | . | . | . | .
COc1cc(/C=N/NC(=O)CCN2CCN(C(c3ccccc3)c3ccccc3)CC2)ccc1O | . | . | . | . | . | 27.9
CC1(C2CCC3C4CCC5CC6(CCC5(C)C4C(=O)CC32C)OCCO6)OCCO1 (centres undefined) | . | . | . | . | 24.9 | .
CC1(C)NC(=O)N(CCCC(=O)Nc2ccc(C(F)(F)F)cc2)C1=O | . | . | . | . | . | .
CCCc1ncc(C(O)(c2ccccc2)c2ccccc2)n1C | . | . | . | . | . | 93.9
CN(C(=O)CSc1nnc(-c2ccco2)n1C)C1CCCCC1 | . | . | . | . | . | .
CCOc1ccc(NC(=O)CN2C(=O)NC(C)(c3ccc(OC(F)F)cc3)C2=O)cc1 (centres undefined) | 18.9 | 32.1 | . | . | . | .
COCCCNc1ccn2nc(-c3ccccc3)cc2n1 | . | . | . | . | . | .
CC(C)(C)N(Cc1cc2ccccc2[nH]c1=O)C(=O)c1cccc([N+](=O)[O-])c1 | . | . | . | . | . | 57.2
CCCCC(=O)Nc1ccc(C(=O)Nc2cccnc2)cc1 | . | . | . | . | . | .
O=C1CSC(c2ccccc2Br)N1c1ccc(Cl)cn1 (centres undefined) | . | . | . | . | . | 59
CC1CCCCN1CC(=O)Nc1ccccc1Sc1ccccc1 (centres undefined) | . | . | . | . | . | 27
COc1ccc(C(CNc2nc(-c3cccnc3)nc3ccccc23)N(C)C)cc1 (centres undefined) | . | . | . | . | . | 33.3
COc1ccccc1C(=O)NC(=O)COC(=O)CN1C(=O)NC2(CCCCC2C)C1=O (centres undefined) | . | . | . | . | . | .
Cc1cccc(N(C)c2ncnc3onc(-c4ccc(F)cc4)c23)c1C | . | . | . | . | . | .
CC1(C)Cc2noc(N)c2C(C)(C)N1O | . | . | . | 25 | . | .
CCCN(CCC)C(=O)c1ccc2c(c1)N(CC)C(=O)c1ccccc1S2(=O)=O | . | . | . | . | . | 42
COc1ccc(/C=C/C(=O)NC(=S)NNC(=O)c2cccs2)cc1 | . | 21 | . | . | . | .
COc1ccc2oc(=O)c(C(=O)NCc3ccc(F)cc3)cc2c1 | 15.6 | . | . | . | . | .
CC(C)(C)OC(=O)NCCc1nnc(SCC(=O)Nc2ccc(Br)cc2)o1 | 28.6 | . | . | . | . | .
Cc1c(P(=S)(c2ccccc2)c2ccccc2)[n+]2ccccc2n1CCc1ccccc1 | . | . | . | . | . | 47
O=C1Nc2ccccc2/C1=N\N=C\C1=C(N2CCOCC2)C(=C\c2ccccc2)/CC1 | . | . | . | . | . | 30.2
CC(C)C(O)(C#CCN1CCCCC1)C(C)C | . | . | . | . | . | 64
Cc1ccc(C(C(=O)NC2CCCCC2)N2CCCC2)cc1 (centres undefined) | . | . | . | . | . | .
CCCc1cc(C(=O)Nc2ccc(OC)cc2[N+](=O)[O-])cs1 | . | . | . | . | . | .
SMILES | M1 ag parental | M1 ag | CHO-K1 Ca PAM | CHO-K1 Ca antag | M1 PAM | CHRM1 antagonist
COc1ccc(/C=C/C(=O)NC(=S)NCC2CCCO2)cc1 (centres undefined) | . | . | . | . | . | .
CC(=O)Nc1ccc(S(=O)(=O)NCCc2ccc(S(N)(=O)=O)cc2)cc1 | . | . | . | . | . | .
C=C(C)COc1ccc(-c2n[nH]c(C)c2-c2ccc(OC)c(OC)c2)c(O)c1 | . | . | . | 55 | . | .
C=CCOn1c(=O)c(-c2cccs2)[n+]([O-])c2ccccc21 | . | . | . | 28.3 | . | .
CC(=O)c1c(C)[nH]c(C(=O)OCc2ccccc2)c1C | . | . | . | . | . | .
CCOC(=O)c1ccc(N2CCN(c3cc(C)ccc3C)CC2)c(N)c1 | . | . | . | . | . | .
O=C(CC1OC(=O)c2ccccc21)Nc1cc(Cl)ccc1N1CCOCC1 (centres undefined) | . | . | . | . | . | .
Cc1ccc(NC(=O)Nc2ccccc2)cc1[N+](=O)[O-] | . | . | . | . | . | .
COc1ccccc1CCNC(=O)c1cccc(S(=O)(=O)N2CCc3ccccc3C2)c1 | . | . | . | . | . | .
COc1cccc(N2CCN(c3ncnc4c3cnn4-c3ccc(C)cc3C)CC2)c1 | . | . | . | . | . | 63.5
CCCC(=O)N1CCCC1(C)C(=O)Nc1ccc2nc(C)ccc2c1 (centres undefined) | . | . | . | . | . | .
COc1ccccc1/C=C/C(=O)OCC(=O)N1c2ccccc2CC1C (centres undefined) | . | . | . | . | . | .
CCOC(=O)c1sc(-c2ccccn2)nc1C | 16 | . | . | . | . | .
Cc1c(OCC(=O)NCCN2CCOCC2)ccc2c1oc(=O)c1ccccc12 | 17 | . | . | . | . | .
O=C(O)c1cc(N=Cc2c(O)c3ccccc3oc2=O)ccc1O | . | . | . | . | . | .
CCOc1ccccc1N1CCN(C(=O)c2cc(S(=O)(=O)N3CCCCC3)ccc2C)CC1 | . | . | . | . | . | 30.9
OCC1(Cc2ccc(F)cc2F)CCCN(CCCc2ccccc2)C1 (centres undefined) | . | . | . | . | . | .
COc1ccc2c(c1)C=C([C@@H]1C[C@H]3CN(c4ccccc4)C(=O)[C@]34CCCN14)CO2 | . | . | . | . | . | 57.6
O=C(COC(=O)C1(c2ccccc2)CCCC1)N1CCNC1=O | . | . | . | . | . | .
Cc1cccnc1CN1CCN(C(=O)c2cc(COc3ccc4ncccc4c3)on2)CC1 | . | . | . | . | . | .
Cc1ccc(S(=O)(=O)NC(=O)NCc2ccccc2)cc1 | . | . | . | 28 | . | .
CCN(CC1CCCN(CCc2cccc(F)c2)C1)C(=O)c1cc(C)oc1C (centres undefined) | . | . | . | . | . | 42.9
CCOC(=O)Cc1csc(NC(=O)c2sc3nc4ccc(C)cc4cc3c2N)n1 | . | . | . | . | 34 | .
CCOC(=O)N1CCC(N2CCN(S(=O)(=O)c3ccc(Cl)cc3)CC2)CC1 | . | 39.4 | . | . | . | .
O=C(NCc1ccccc1Cl)C1CCCN(c2ncnc3c2nc2n3CCCCC2)C1 (centres undefined) | . | . | . | . | . | .
